A selection: hits, their analogues and other compounds. The true share with any hit is near 2.3%.
H9c2 protect – protects H9c2 cardiomyocytes from peroxide injury; H2O2 injury protection, ATPLite, 2 h; protection from H2O2 cell death, % at 20 µM; 360,000 compounds, 0.63% hits;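 active = compounds giving at least 50% protection of heart cells from peroxide-induced death in the single-dose screen, raw or plate-pattern-corrected value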;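 note: 0% = DMSO wells with peroxide and 100% = DMSO wells without peroxide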
TAG inh – triacylglycerol accumulation inhibition | H9c2 cells, Nile Red lipid (TAG) fluorescence; cells loaded with 200 µM oleic acid | inhibition, % at 12.5 µM | 230,000 compounds, 0.66% hits | AID 651582;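 active = pattern-corrected inhibition of lipid staining of at least 50% with the nuclear-stain viability signal not falling by more than 50%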;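 note: 0% = DMSO wells and 100% = triacsin C control wells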
aDG glyco act – alpha-DG glycosylation activation. activation, % at 10 µM. 360,000 compounds, 0.22% hits. Pro5-aDG cells, alpha-DG glycosylation AlphaScreen (IIH6); 0% Pro5, 100% B10-LARGE cell signal;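 active = activation of at least 8% versus controls, or a plate z-score of at least 8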;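 note: Pro5 are CHO cells carrying HIG-tagged alpha-DG that lacks glycosylation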
FAS TE block – FAS thioesterase (human) inhibition | recombinant FAS-TE, OMFH fluorogenic substrate, fluorescence endpoint | inhibition, % at 15 µM | 360,000 compounds, 0.67% hits;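 active = compounds whose normalised, plate-corrected inhibition of enzyme fluorescence in the single-dose primary screen is 50% or more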;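 note: 0% = DMSO with enzyme and 100% = substrate without enzyme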
MIN6 prolif – MIN6 beta-cell proliferation induction | MIN6 cells proliferation, ATPlite luminescence, 48 h; cells starved in 0.2% serum; 100% = growth in 10% serum | 330,000 compounds, 0.29% hits | proliferation, % at 10 µM;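 active = compounds whose signal lies at least 3.5 SD above the mean of all wells on their plate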;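 note: 0% = DMSO-treated cells in low-serum medium and 100% = 10% serum control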
m-calpain inh – blocks pig calpain II enzyme activity | inhibition, % at 16 µM | 220,000 compounds, 0.37% hits | purified calpain II, fluorogenic peptide substrate, 30 min | AID 1236;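 active = inhibition above about 50%, limit read from the data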
Starred values were filed as active, the others as inactive; . = no result shown.

SMILES	H9c2 protect	TAG inh	aDG glyco act	FAS TE block	MIN6 prolif	m-calpain inh
O=C1NC[C@H](c2ccccc2)OC(=O)[C@H](Cc2ccc(F)cc2)CC/C=C/C[C@H]1CC(=O)N(CCO)Cc1ccccc1	52.0*	-12.9	-0.3	33.5	-5.0	.
Cc1ccc(C)c(S(=O)(=O)N2CCN(C(=O)[C@@H]3CCCN3C(=O)c3cccs3)CC2)c1	-4.8	12.6	-0.2	-8.6	-0.2	.
CCOC(=O)CN1N=C(/C=C/c2ccc(C(C)C)cc2)CCC1=O	-7.0	-3.6	-0.3	7.0	-3.5	54.7*
COc1ccc(OC)c(C(c2nnnn2C2CCCC2)N2CCN(c3ccccc3F)CC2)c1 (centres undefined)	-7.4	30.2	0.5	20.3	-3.4	51.1*
CCc1ccc(NC2=CC(=O)C(=O)c3ccccc32)cc1	-18.9	23.0	5.4*	22.2	-7.3	.
C/C(=N\NC(=O)c1nnn(-c2nonc2N)c1CSc1ccc(C)cc1)c1cccnc1	55.3*	1.6	-0.3	-0.7	.	.
COc1ccc(C(=O)COC(=O)Cn2[nH]c(=O)c3ccccc3c2=O)c(OC)c1	61.5*	10.9	0.0	-5.3	-1.5	.
Clc1ccc(-c2ccc(CNCc3ccccn3)o2)cc1	6.0	.	0.3	2.0	0.4	.
O=C(Nc1ccccc1)c1ccc(N2CCN(c3ccccc3)CC2)c(S(=O)(=O)N2CCOCC2)c1	0.0	.	0.1	55.7*	-1.7	-318.4
O=C(C[C@@H]1CC[C@@H]2[C@H](COC[C@H](O)CN2C(=O)Nc2ccc(F)cc2)O1)NCCc1ccncc1	.	.	0.2	.	.	.
O=S(=O)(NCc1ccncc1)c1ccc(Br)s1	-28.9	-40.0	8.9*	0.9	-4.2	0.8
O=C1[C@H]2[C@@H](c3ccc(Cl)cc3)N3C(=O)N(c4cccc(Cl)c4)C(=O)[C@@]3(Cc3ccc(Cl)cc3)[C@H]2C(=O)N1C1CCCCC1	-3.5	.	0.8	93.7*	-5.1	.
COc1ccc2[nH]c(=O)c(CN(CCc3ccccc3)Cc3nnnn3CC3CCCO3)cc2c1 (centres undefined)	76.5*	.	0.0	-4.3	-2.2	-55.0
CC1(C)CC(=O)C=C(C#CC2(O)CCCCC2)C1	-8.4	56.5*	0.8	-6.7	.	.
CCC(C)[C@H](NC(=O)C1CCN(C(=O)[C@H](Cc2ccccc2)NS(=O)(=O)c2ccc(C)cc2)CC1)C(=O)O (some centres undefined)	6.7	.	-0.1	-3.7	0.9	.
Cc1onc(-c2ccccc2)c1C(=O)NC(=S)NNC(=O)c1ccccc1O	59.6*	.	1.0	-5.6	0.0	33.9
Cc1cccc(N2C(=O)N3[C@H](c4ccc(Cl)cc4)[C@@H]4C(=O)N(C5CCCCC5)C(=O)[C@@H]4[C@]3(Cc3ccc(Cl)cc3)C2=O)c1	-3.8	31.8	0.4	94.5*	-5.2	.
CC[C@@]12C(=O)N(c3cccc(Cl)c3)C(=O)N1[C@H](c1ccc(Br)cc1)[C@@H]1C(=O)N(C(C)(C)C)C(=O)[C@@H]12	-3.4	14.1	-0.1	56.2*	-5.1	.
CC1(C)Oc2ccc3ccc(=O)oc3c2/C(=C/Nc2ccccn2)C1=O	55.9*	.	-0.4	28.7	-3.1	3.0
Cc1cc(C)c(S(=O)(=O)N2CCN(C(=O)c3cc(=O)[nH]c4ccccc34)CC2)c(C)c1	62.7*	-4.7	-0.1	-5.7	0.0	.
CC(C)(C)c1csc(N/N=C/c2cccnc2)n1	-4.7	-5.1	-0.1	13.4	1.2	51.4*
CCOc1ccc(CCn2c(-c3ccco3)nc3ccccc3c2=O)cc1OCC	103.5*	.	-0.5	12.5	3.8	4.8
Cc1ccc(Cn2c(=N)n(CC(=O)c3ccccc3)c3ccccc32)cc1	-34.5	4.3	11.9*	63.7*	-5.8	-40.5
CCN(CCO)c1ncnc2c1sc1nc(C(C)C)c3c(c12)CC(C)(C)OC3	59.8*	8.1	0.3	4.7	3.7	-119.9
C[C@H](O)[C@@H]1CN2CCc3c([nH]c4ccccc34)[C@@H]2C[C@@H]1N(C)C(=O)Nc1cc(Cl)cc(Cl)c1	-3.2	3.0	0.1	16.6	.	.
SMILES	H9c2 protect	TAG inh	aDG glyco act	FAS TE block	MIN6 prolif	m-calpain inh
c1ccc2oc(NC3=NCN(C4CCCCC4)CN3)nc2c1	-1.1	-4.3	-0.2	-1.9	-1.6	17.6
COc1ccc(S(=O)(=O)N(CC(=O)NCc2cccnc2)c2ccc(C)cc2)cc1OC	4.1	.	0.0	-6.3	-3.3	.
O=C1[C@H]2[C@@H](c3ccc(Cl)cc3)N3C(=O)N(c4cccc(F)c4)C(=O)[C@@]3(Cc3ccc(Cl)cc3)[C@H]2C(=O)N1C1CCCCC1	-3.0	47.6	1.5	95.8*	-7.0	.
O=C(NCCC1=CCCCC1)c1ccc2c(c1)N(Cc1ccccc1)C(=O)CS2	-3.7	.	0.5	32.3	-6.0	59.9*
CN(C)CCCNc1ccc(-c2nn(C)c(=O)c3ccccc23)cc1[N+](=O)[O-]	17.8	-2.6	-0.2	-2.9	-4.8	-0.2
Fc1ccc(CSc2ccc3nnc(-c4cccnc4)n3n2)cc1	79.8*	14.8	0.3	7.4	4.0	-4.4
O=C1NC[C@H](c2ccccc2)OC(=O)[C@@H](Cc2ccc(F)cc2)CC/C=C/C[C@H]1CC(=O)N(CCO)Cc1ccccc1	85.9*	3.4	-0.4	20.6	-5.7	.
CC(C)C[C@H](NC(=O)NCc1ccccc1Cl)C(=O)O	0.0	.	-0.2	-5.9	-0.5	-3.8
c1ccc2sc(NC3=NCN(C4CCCCCC4)CN3)nc2c1	-14.6	.	4.4*	-5.2	-4.4	6.1
CCc1nnc(NC(=O)CCC(=O)Nc2ccc(C)cc2)s1	15.6	.	-0.2	-4.2	0.9	.
Cc1oc2c(O)c(O)ccc2c(=O)c1-c1cnn(-c2ccccc2)c1	86.8*	-15.4	0.1	-4.7	-5.5	8.0
O=C(Nc1cccc2ncccc12)c1ccc(F)cc1	-0.4	.	0.0	-4.1	0.0	9.0
CC(C)Cc1nnc(NC(=O)CCC(=O)N2CC(C)CC(C)C2)s1 (centres undefined)	-3.8	.	0.6	-5.4	-0.1	.
COc1ccc(CNC(=O)COc2cc(O)c3c(c2)OC(C)(C)CC3=O)cc1	-2.6	.	0.1	4.5	8.3	.
COc1c(O)cccc1/C=N/NC(=O)Cn1ccnc1C	57.0*	27.7	0.4	-3.7	-2.3	5.6
C=Cc1c(C)c2cc3[nH]c(cc4nc(cc5nc(cc1[nH]2)C(C)=C5CCC(=O)O)C(CCC(=O)O)=C4C)c(C)c3C=C	18.6	12.5	73.0*	0.9	-3.4	.
CC(=O)Nc1cccc(NC(=O)c2cc(-c3cccnc3)nc3ccc(Cl)cc23)c1	65.3*	5.1	-0.3	12.7	-3.3	-67.0
CC(=O)CCc1ccc(Oc2nc(-c3cccnc3)nc3ccccc23)cc1	54.9*	-7.5	0.7	42.4	0.8	-49.8
CCCCCc1cc(=O)oc2c(C(CCN3CCCC(C)C3)c3ccc4c(c3)OCO4)c(OC)cc(OC)c12 (centres undefined)	-13.1	78.0*	1.8	9.4	-7.9	21.6
Cc1ccc(OCCOC(=O)CCc2nc3ccccc3c(=O)[nH]2)cc1	54.6*	-3.2	-0.3	-7.1	-2.7	-1.8
Cc1ccc(S(=O)(=O)N2CCN(C(=O)c3cc(=O)[nH]c4ccccc34)CC2)c(C)c1	71.7*	5.5	-0.2	1.5	-2.9	-37.3
COc1ccc(C2=C(C)CC(C)(C)NC2=O)cc1OC	-2.7	.	0.1	-5.8	-1.0	0.3
